Screen size: about 2,500 compounds; about 1,500 (60%) were called active.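 How the source made its calls: active means duplicate-averaged ratio beyond 3 SD from buffer wells, up or down, though filed actives are nearly all decreases; inactive means the rest.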 So high a share suggests a set chosen from earlier hits. These entries were drawn from the full list.

The nature of this experiment: dye ratio change in CHT-lacking host cells – cell-based, parental HEK293, membrane potential dye, counter-screen for CHT activator project (AID 623908). Conditions: parental HEK293, membrane potential dye fluorescence (FDSS); at 10 µM; measured after EC20 choline addition. Background: The purpose of a counterscreen is to sort out artefacts and off-target activity.
Take `Cn1c(=O)[nH]c(=O)c2c1nc(N1CCN(CCO)CC1)n2CCSc1nc2ccccc2s1`: the ratio readout change was -48.2 (active).
For the molecule `Cc1ccc(C(=O)c2ccc(N3CCN(C)CC3)c([N+](=O)[O-])c2)cc1`, the ratio readout change result is “inactive”.
As for `N=c1c2c3c(sc2ncn1CCCN1CCOCC1)CCCCC3`, the ratio readout change was -59.9 (active).
`CCCCCCCCCCOC(=O)Cn1c(COc2ccc(C)cc2)[n+](C)c2ccccc21`: the ratio readout change is -48.3 (active).
Turning to `CC(C)CC(COCc1ccc(Cl)cc1)N1CCN(C(=O)c2ccc(C(F)(F)F)cc2)CCC1=O` (stereo unspecified), the ratio readout change entry is “inactive”.
Consider `CCCCn1c(N)c(N(CCC(C)C)C(=O)c2ccc(COc3ccccc3)o2)c(=O)[nH]c1=O`, for which the ratio readout change entry is “inactive”.
For `CC(=O)c1ccccc1OCc1ccc(C(=O)c2ccccc2)cc1`, the ratio readout change result is “inactive”.
Then `CCOC(=O)c1cccnc1NC(=O)c1ccncc1`, with -20.3 (active).
With `Cc1nnc(C)c2c(C)n(N)c(C)c12` the figure was -51.8 (active).
Take `Cc1ccc(C(=O)C[n+]2cc(-c3ccccc3)n3c2CCCCC3)cc1`: the ratio readout change entry was “inactive”.
For `COc1ccc2c(c1)cc1n2CCN=C1NN`, the ratio readout change was -53.2 (active).
As for `Clc1ccc(C[n+]2cc(-c3ccc(Cl)cc3)n3c2CCC3)cc1`, the ratio readout change was -46 (active).
With `Cc1ccc(-n2c(SCC(=O)N3c4ccccc4Sc4ccccc43)nnc2-c2ccncc2)cc1`, the ratio readout change result is “inactive”.
Consider `O=C(c1ccccc1F)N(Cc1ccccc1)Cc1ccccc1`, for which the ratio readout change entry was “inactive”.
`COc1cc2nc(N3CCN(C(=O)[C@@H]4CCCO4)CC3)nc(N)c2cc1OC`: the ratio readout change was -39.5 (active).
Then `N=c1c2c3c(sc2ncn1N)CCCCC3`, with -39.8 (active); and `Cc1cc(NC(=O)c2cnn3cccnc23)n(-c2ccccc2)n1`, with -40.8 (active); and `Nc1ccccc1SCc1cc([N+](=O)[O-])cc2c1OCOC2`, with “inactive”.
For `O=Cc1ccc(OCc2cn3ccccc3n2)cc1`, the ratio readout change was -38.8 (active).
Regarding `COc1ccc(C(O)(C2CCCCC2)C(CN2CCCC2)c2ccccc2)cc1` (stereo unspecified), the ratio readout change result is “inactive”.
Then `Cc1nc2ccccc2c2oc(C(=O)NCCCN3CCC(C)CC3)cc12`, with -28.4 (active).
For `COc1ccc(CC2c3cc(OC)c(OC)cc3CC[N+]2(C)CCC(=O)OCCCCCOC(=O)CC[N+]2(C)CCc3cc(OC)c(OC)cc3C2Cc2ccc(OC)c(OC)c2)cc1OC` (stereo unspecified), the ratio readout change is -31.4 (active).
As to `COc1ccccc1NC(=O)CSc1nnc(-c2ccoc2C)n1CCc1ccccc1`, the ratio readout change result was “inactive”.
For `Cc1nc2c(-c3ccccc3)c(C)[nH]n2c(=O)c1Cl`, the ratio readout change entry is “inactive”.
Then `COc1cccc(C(=O)NC(=O)Nc2nc(C)cc(C(F)(F)F)n2)c1`, with -43.4 (active); and `COc1cc2c(cc1OC)C(Nc1ccc(S(N)(=O)=O)cc1)=NC(C)(C)C2`, with -78.3 (active).
On to `CCCCCCCCCCOC(=O)Cn1c(COc2cccc(OC)c2)[n+](C)c2ccccc21`, for which the ratio readout change is -43.3 (active).
With `CC(=O)N1CC[n+]2c(-c3ccc([N+](=O)[O-])cc3)csc21` the figure was -25.4 (active).
With `C[C@H]1CCC(=O)N([C@H](CSc2ccccc2)Cc2ccccc2)CC1` the entry was “inactive”; with `COc1ccccc1NC(=O)C1=C(C)Nc2nc3ccccc3n2C1c1cccs1` (stereo unspecified), “inactive”; with `O=C1c2ccccc2C(=O)c2c1cccc2N1CCN(CCO)CC1`, -73.9 (active).

The values above are taken from PubChem BioAssay AID623908 (Johns Hopkins Ion Channel Center, 2012).
